In the library only some 15% were active in any assay of this set; here they are far more common.
HCV inh: inhibitors of hepatitis C virus infection; Potency, µM (top dose mostly 41.8 µM), without a hit: top-dose activity change, negative = inhibition, usual class: inhibitors; AID 651820; Huh7.5.1 HCVcc-Cre infection, luciferase reporter, 44 h; 340,000 compounds, 3.4% hits; note: potency is the fitted concentration of half-maximal effect; % is set by controls: 0 for no effect and ±100 for the full control effect
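After 44 h co-culture of compound, cells and HCVcc-Cre (~0.5 moi), substrate is added for 15 min at room temperature and luciferase measured over 15 sec. Cells were seeded at 1,000/well and pre-cultured 4 h.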
Sm TGR block: inhibitors of Schistosoma mansoni thioredoxin glutathione reductase; 360,000 compounds, 3% hits; Q962Y6; Potency, µM (top dose mostly 114 µM), without a hit: at the highest dose activity change, negative = inhibition, actives largely listed as inhibitors; purified TGR, DTNB reduction, TNB absorbance 405 nm; note: potency is the fitted concentration of half-maximal effect; % is set by controls: 0 for no effect and ±100 for the full control effect; nearly all actives have a fitted effect of over 60% in size
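First, TGR (20 nM dispensed) and NADPH were mixed with compound. Second, a 15 min room-temperature incubation followed. Third, further NADPH and then DTNB were added to start the reaction. Finally, TNB absorbance was monitored kinetically.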
Pf growth 48h: P. falciparum growth inhibition at 48 hours (one generation); AID 504832; P. falciparum luciferase growth in erythrocytes, 48 h; Potency, µM (doses to about 28.7 µM), for the others: at the top dose activity change, negative = inhibition, hits mostly inhibitors; 310,000 compounds, 5.9% hits; note: potency is the fitted concentration of half-maximal effect; % is set by controls: 0 for no effect and ±100 for the full control effect
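Here the parasites carry a stable luciferase gene and grow inside erythrocytes in Albumax-based RPMI medium with compound for one erythrocytic cycle. Activity is scored as loss of luminescent signal.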
Pf growth 96h: P. falciparum growth inhibition at 96 hours | 320,000 compounds, 6.9% hits | AID 504834 | Potency, µM (highest dose often 28.7 µM), for the others: at the top dose activity change, negative = inhibition, most hits filed as inhibitors | P. falciparum luciferase reporter growth, 96 h; note: potency is the fitted concentration of half-maximal effect; % is set by controls: 0 for no effect and ±100 for the full control effect
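Erythrocytes infected with luciferase-expressing P. falciparum were dispensed at 2% hematocrit and 0.05% parasitemia (final), then incubated with compounds 96 hours at 37 C in 5% CO2. Luminescence after detection reagent addition reported growth.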
HCMV inh: inhibitors of human cytomegalovirus; activity change, negative = inhibition, % at 57.5 µM; HFF cells, HCMV-luciferase reporter, 72 h; active compounds read low; AID 1259415; 410,000 compounds, 4.5% hits; in the data active = activity change below about -60%; inconclusive = no clear call, values can overlap the other calls; inactive = above about -39%; note: % is set by controls: 0 for no effect and ±100 for the full control effect
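Two-dose cell screen: HFF monolayers treated with compounds and infected with luciferase-expressing HCMV at 1 PFU/cell, 72 h at 37C, then lysed for luciferase measurement.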
SARS PLP yeast: SARS-CoV PLP inhibition in yeast; 330,000 compounds, 0.19% hits; S. cerevisiae expressing SARS-CoV PLpro, growth rescue; Potency, µM (doses to about 32.9 µM), for inactives: at the top dose activity, positive = growth rescue, actives largely listed as activators; AID 485353; calls by dose curve; note: potency is the fitted concentration of half-maximal effect; 0% is about no effect; nearly all actives have a fitted effect of over 55% in size
The depositor's hits bear a star; ? = inconclusive; . = no result given; [ ] = dose if it differs, or a comment. Unless noted, calls come from the whole dose curve; as a rule, active = well fitted curve in the direction sought with a large enough effect; inconclusive = small, poorly fitted or top-dose-only effect, or another doubt; inactive = no such curve, though single readings can be large; an effect the other way counts as inactive or inconclusive.

SMILES	HCV inh	Sm TGR block	Pf growth 48h	Pf growth 96h	HCMV inh	SARS PLP yeast
Cc1ccc(Cl)cc1N1CCN(C(=O)c2ccc3c(c2)CCN3S(C)(=O)=O)CC1	.	0%	?	-39%	-66*	-3%
COc1cccc(CNC(=O)c2cccc(N3CCCS3(=O)=O)c2)c1	.	8%	.	.	-1	.
CCN(CC(=O)Nc1c(F)cccc1F)C(=O)C1CCN(c2ncnc3sc(C)c(C)c23)CC1	?	-3%	10µM*	?	-31	1%
CCCNC(=O)C(Cc1ccc(OC)cc1)NC(=O)c1ccc(C#N)cc1 (configuration not stated)	3.2µM*	-25%	69%	?	5	-3%
COc1ccc(S(=O)(=O)N2CCN(CC(=O)c3[nH]c(C)c(C(C)=O)c3C)CC2)cc1OC	-8%	-27%	?	?	-15	-2%
CC(C)C1O/C(=N/C(=O)Nc2ccc(Cl)c(Cl)c2)NC1=O (configuration not stated)	?	10%	12µM*	?	0	-39%
O=C1C2CC=CCC2C(=O)N1c1cccc(OS(=O)(=O)c2ccc3ccccc3c2)c1 (configuration not stated)	6%	6%	.	3.3µM*	-26	1%
COCCCNC(=O)CCn1c(=O)c2ccccc2n(CC(=O)Nc2c(C)cccc2C)c1=O	-22%	-18%	8%	9.3µM*	-1	4%
COc1ccc(-c2nnc(SC(C)C(=O)Nc3ccc4c(c3)OCCO4)o2)cc1 (configuration not stated)	-17%	-15%	63%	12µM*	95	-3%
CN(C)CC/C=C1\c2cc(Cl)ccc2Sc2cc(F)c(F)cc21	11µM*	.	.	.	?	.
Cc1cccc(NC(=O)CCN2CCCCC2)c1	-8%	-1%	9%	287%	12	6%
Fc1cccc(F)c1-n1c(CN2CCCC2)csc1=S	?	-1%	?	5.9µM*	-28	2%
CCOc1ccc(NC(=O)c2ccc(OCC3CCCO3)cc2)cc1S(=O)(=O)N(CC)CC (configuration not stated)	?	-12%	10µM*	10µM*	0	-4%
NC(=O)CN1C(=O)C(=O)N(Cc2cccc(C(F)(F)F)c2)C1=O	9%	0%	-7%[0.00184 µM]	48%	-10	1%
Cc1ccc2occ(/C=C/C(=O)c3ccccc3O)c(=O)c2c1	8%	9%	20%	35%	6	1%
CSc1cccc(NC(=O)c2ccc(CN3CCc4ccccc4C3)cc2)c1	8.9µM*	-9%	4.1µM*	3%	-61*	-4%
CCCS(=O)(=O)NC(=O)C1(C)CCN(C(=O)c2cccc(C)c2C)C1 (configuration not stated)	.	.	.	.	8	.
Cc1ccccc1C(=O)NC(C(=O)Nc1nc2c(s1)CCCC2)C(C)C (configuration not stated)	-1%	-12%	?	4.7µM*	-14	?
CCOCCn1c(CN(Cc2ccccc2)Cc2ccccc2)nc2c1c(=O)n(C)c(=O)n2C	?	3%	.	1.3µM*	-35	-7%
COC(=O)c1cc2sccc2n1Cc1nc(-c2ccc(OC)cc2)oc1C	-14%	-13%	?	-4%	-61*	5%
Cc1cccc(OCCCC(=O)Nc2ccc(Cl)c(S(=O)(=O)N3CCOCC3)c2)c1	7.9µM*	2%	?	?	-37	-4%
CC(Nc1oc(-c2ccc(COc3ccccc3)o2)nc1C#N)c1ccccc1 (configuration not stated)	.	-12%	.	.	-79*	.
O=C(O)C1C2C=CC(O2)C1C(=O)Nc1ccc(S(=O)(=O)Nc2ccccc2)cc1 (configuration not stated)	-25%	6.3µM*	7%	15%	-23	-4%
C/C(=N\NC(=O)c1cc(C)nc2ccccc12)c1cccc(Cl)c1	?	-9%	?	?	-13	?
COCC(C)N1CCC(Oc2ccc(C(=O)NCc3ccccn3)cc2)CC1 (configuration not stated)	4%	2%	11%	12µM*	18	1%
SMILES	HCV inh	Sm TGR block	Pf growth 48h	Pf growth 96h	HCMV inh	SARS PLP yeast
O=c1oc2c(CN3CCOCC3)c(O)ccc2c2c1CCCC2	-12%	79µM*	?	-1%[5.75 µM]	-27	0%
CCn1c(C)c(C(=O)O)c2cc(OC)c3ccccc3c21	-6%	38%	20%	45%	-29	-1%
CCCCn1c(N)c(N(CC(C)C)C(=O)c2ccc(S(=O)(=O)N3CCC(C)CC3)cc2)c(=O)[nH]c1=O	-6%	-3%	?	?	-14	-1%
O=C(CSc1nnc(NC(=O)c2ccco2)s1)Nc1ccccc1	9%	-11%	56%	0%	31	2%
CCOC(=O)c1[nH]nc(-c2cc(CC)c(O)cc2O)c1-c1cscn1	?	6%	?	?	-103*	3%
COc1ccc(C(=O)Nc2cccc(C(C)=O)c2)cc1OC	6%	0%	68%	33%	110	-1%
CN(C(=O)Cn1cc([N+](=O)[O-])ccc1=O)C1CCCCC1	-14%	-5%	?	17%	0	-7%
Cc1ccc(-c2nnc3ccc(SCC(=O)Nc4cc(C)on4)nn23)cc1	16%	2%	?	-28%	-28	10%
CCOCCc1nn2c(=O)cc(COC(=O)c3ccc4c(c3)OCO4)nc2s1	.	7%	.	.	21	.
Cc1cc(C)cc(NC(=O)CSc2nc3c([nH]c4ccccc43)c(=O)n2-c2ccc(F)cc2)c1	.	3%	.	.	-88*	.
COc1ccc2oc(-c3cccc(NC(=O)c4ccc(C#N)cc4F)c3)nc2c1	.	11%	.	.	14	.
COc1cccc(-n2c(=O)n(Cc3ccccc3)c(=O)c3[nH]cnc32)c1C	0%	11%	-5%	-2%	-18	-3%
CCOc1ccc(S(=O)(=O)N2CCN(C(=O)C3CCC3)CC2)cc1	-7%	0%	-15%	?	-16	1%
Cc1ccc(N=C2NC(=O)/C(=C/c3cccnc3)S2)c(C)c1	21%	-3%	?	?	-80*	-2%
Cc1ccc2ccc3ccc(C)nc3c2n1	0.32µM*	-6%	0.23µM*	18%	-94*	-32%
CC1CCCN(S(=O)(=O)c2cc(C(=O)NCCc3ccccc3)n(C)c2)C1 (configuration not stated)	.	-10%	.	.	12	.
c1ccc(-c2cc(-c3ccc(N4CCOCC4)cc3)nc3ccccc23)cc1	-11%	-1%	?	13µM*	13	-10%
COc1ccc(NC(=O)c2ocnc2C)cc1OC	18%	2%	35%	40%	31	-6%
COc1ccccc1CNC(=O)CCNS(=O)(=O)/C=C/c1ccc(C)cc1	-2%	.	.	.	-15	1%
